Drawing on paper PMC7819943, “Rice protein-binding microarrays: a tool to detect cis-acting elements near promoter regions in rice”, this text covers binding signal for 42 sequences.

Over roughly 68,000 sequences, “fluorescence intensity (a.u.)” has its median near 9,100; the highest 2% begin near 16,000. The entries come from a sample that favours the highest values as a whole.

Chain of OsWRKY34 (Q0JBA9 entry or part of it): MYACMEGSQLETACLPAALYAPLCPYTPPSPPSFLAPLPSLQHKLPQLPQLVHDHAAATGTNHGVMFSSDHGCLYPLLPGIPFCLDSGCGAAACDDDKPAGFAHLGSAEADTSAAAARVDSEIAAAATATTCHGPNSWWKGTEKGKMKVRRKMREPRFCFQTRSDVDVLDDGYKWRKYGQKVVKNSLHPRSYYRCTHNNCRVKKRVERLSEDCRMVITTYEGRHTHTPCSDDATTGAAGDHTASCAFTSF

This experiment has as its target OsWRKY34 (Oryza sativa, UniProt Q0JBA9 1-250). The experiment is described as follows: protein-binding microarray (RPBM); PBS, 2% BSA, 51.3 ng/ul salmon testes DNA, 50 uM zinc acetate, 200 nM TF, 25 C, 1 h; high values mean tight binding. To be noted: protein: recombinant; tags: N-terminal polyhistidine and DsRed monomer fusion (pET32a); label: CyDye5-dUTP incorporated in the synthesized complementary strand; 3' TTTTT single-stranded linker to array surface; dsDNA, one strand shown. The essentials: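 The binding signal is fluorescence intensity per feature, in arbitrary units, read on an Axon 4000B scanner. Polyhistidine- and DsRed-tagged transcription factors (N-terminal fusions) from E. coli BL21-CodonPlus were purified on Ni–NTA and applied at 200 nM for 1 h at 25 °C to a double-stranded, BSA-blocked custom Agilent array in buffer with 50 µM zinc acetate.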
As for “ACTAGTTGAAGGAGTTGGGGCTATAAATGGGTGGTGCTATCGGAGTCACCTAGTGCAG”, the binding signal was 10900 fluorescence intensity (a.u.).

Turning to “CATGTAATTCTCTTCACTTTTGCTTGTTTGGGTTGTGAAACGGAGTCACCTAGTGCAG”, the binding signal was 10100 fluorescence intensity (a.u.).

“GACACATGAACTTTCAATTTTTCTATCACATCGTTCTAATCGGAGTCACCTAGTGCAG”: the binding signal is 8150 fluorescence intensity (a.u.).

Regarding “CCTCGACCTCTCGCTACTCCAGGCGCCGCCCCATCAGATGCGGAGTCACCTAGTGCAG”, the binding signal is 8200 fluorescence intensity (a.u.).

Turning to “CTTCTTAGCTTCCGTGTCATGTTTCTTTTTGTTATCTTTTCGGAGTCACCTAGTGCAG”, the binding signal was 10800 fluorescence intensity (a.u.).

Consider “ATTTCCAAGCTCTCTTTGCAGTTACTCCTCGGTGTGCTCCCGGAGTCACCTAGTGCAG”, for which the binding signal was 8250 fluorescence intensity (a.u.).

Turning to “TAAACTTGCTCTGATGCGCCCACACGGGGCCACGGCGCGCCGGAGTCACCTAGTGCAG”, the binding signal was 9010 fluorescence intensity (a.u.).

On to “GCGGCTGGGGTTGCGGTGCAATCTGGGGCGGGGATGCGAACGGAGTCACCTAGTGCAG”, for which the binding signal is 17100 fluorescence intensity (a.u.).

Regarding “TTGACATCCTACGTTTGTGTTCCTCGTCACTCCACTATCGCGGAGTCACCTAGTGCAG”, the binding signal was 8040 fluorescence intensity (a.u.).

“CCCGACCCAAACCTCACCGCCGCCGTCGCCGTTGCCGCCGCGGAGTCACCTAGTGCAG”: the binding signal was 8310 fluorescence intensity (a.u.).

“GCCTCTGTTCTTCCACTCATTATTATCATTTGCAGCTCCGCGGAGTCACCTAGTGCAG”: the binding signal is 10400 fluorescence intensity (a.u.).

In the case of “CCCCTGTTTCTCGGTTCTTTCGCTCGCCTTCTAGGCCCAACGGAGTCACCTAGTGCAG”, the binding signal is 11400 fluorescence intensity (a.u.).

For the sequence “ATATCTCACTTTGACTGCTTGTTGTTATCGTTCTTTTATACGGAGTCACCTAGTGCAG”, the binding signal is 12000 fluorescence intensity (a.u.).

Turning to “TTACAAACAAAAACTCAAAATCCCTTATATTTTGGGACAGCGGAGTCACCTAGTGCAG”, the binding signal was 64700 fluorescence intensity (a.u.).

For the sequence “AACGTTTGATTTTTCATTTCTCTTATTACTGACTTATTTACGGAGTCACCTAGTGCAG”, the binding signal is 9850 fluorescence intensity (a.u.).

For “ATCTTTGCCAAAATTTTTCTACTAGTATAATACTATCTCCCGGAGTCACCTAGTGCAG”, the binding signal is 8420 fluorescence intensity (a.u.).

On to “TTAGATGTGGCCAGTTTTGATTTCTAGCTTATAGGATCGTCGGAGTCACCTAGTGCAG”, for which the binding signal is 9000 fluorescence intensity (a.u.).

On to “AACGGCAGCAGATCCACCAAACCCCACACCCTCTCCAAATCGGAGTCACCTAGTGCAG”, for which the binding signal is 8600 fluorescence intensity (a.u.).

“GCAGCCCTCAATTTCTATGGCGATCGCCTCTGCTTCGTCGCGGAGTCACCTAGTGCAG”: the binding signal is 8440 fluorescence intensity (a.u.).

For the sequence “TTGTTGGCAAGTTTCTTCCCTTGTCTCTCTCTTGTGAGACCGGAGTCACCTAGTGCAG”, the binding signal is 8700 fluorescence intensity (a.u.).

On to “ACTGAGTATTATTATATCCTAACTAAGTTATCGTACATTCCGGAGTCACCTAGTGCAG”, for which the binding signal is 8060 fluorescence intensity (a.u.).

As for “ACACATATTTATTTTCTCCACTACCACAGAAGGAACTTTTCGGAGTCACCTAGTGCAG”, the binding signal was 9140 fluorescence intensity (a.u.).

As to “TGGTGGGCGGTGGAGTTATTTTCTTAATAGAGCATTGAGACGGAGTCACCTAGTGCAG”, the binding signal was 23900 fluorescence intensity (a.u.).

For the sequence “TAGCGTCGTTGACTTTTGAACACATTTTTATCATTTAAATCGGAGTCACCTAGTGCAG”, the binding signal was 22400 fluorescence intensity (a.u.).

For the sequence “TCTTTCTCTCTCTTGCTGCCGTTGAGGGATTTGGGGTGAACGGAGTCACCTAGTGCAG”, the binding signal was 10000 fluorescence intensity (a.u.).

For “TATGGGTAGGTTCTTGTTCTATGGGGCAGGGGTCTTAAAGCGGAGTCACCTAGTGCAG”, the binding signal is 17100 fluorescence intensity (a.u.).

As for “GTGCAGTTTATACATTAACATGTTAATCCCACTTTACTACCGGAGTCACCTAGTGCAG”, the binding signal was 10300 fluorescence intensity (a.u.).

Consider “CATCAGTACAGGCCCAACTTAAAAATTGCTCGGCCCATTTCGGAGTCACCTAGTGCAG”, for which the binding signal is 8850 fluorescence intensity (a.u.).

As to “GGTTGCGTTGTTGCGGGCGTTGTTGCGGGCGGGCGGTCAGCGGAGTCACCTAGTGCAG”, the binding signal was 16600 fluorescence intensity (a.u.).

Consider “ATGCGGATCTGAGTGGTGGTGGTGGTGGACTGGTGGTTGCCGGAGTCACCTAGTGCAG”, for which the binding signal was 11000 fluorescence intensity (a.u.).

Turning to “GGGCTAGTGTTTTTATGGTGTGGTTGGGGATTCAGCTTGCCGGAGTCACCTAGTGCAG”, the binding signal is 11600 fluorescence intensity (a.u.).

Regarding “TTCTCTACATTGTTCATTTAGTATTTTTTTCTTTTCATTTCGGAGTCACCTAGTGCAG”, the binding signal was 10700 fluorescence intensity (a.u.).

For “ATTTTCGTGTTATTTTTGGTTCTGGTTGATTGATCGATTTCGGAGTCACCTAGTGCAG”, the binding signal was 12900 fluorescence intensity (a.u.).

For the sequence “CTTCAAACTTTTAATTTTTCCGTCACATCGAACTTTTCTACGGAGTCACCTAGTGCAG”, the binding signal was 9760 fluorescence intensity (a.u.).

For the sequence “AATGGTTTGGTTGTTGTTTTTTTTAAAAAAAACTTTCAGGCGGAGTCACCTAGTGCAG”, the binding signal is 8170 fluorescence intensity (a.u.).

For “ATCTAGGATACCGTTGACTTTTCGTACTAACATTTGACGTCGGAGTCACCTAGTGCAG”, the binding signal was 32800 fluorescence intensity (a.u.).

In the case of “GGCGGGAGGCGCGGGCGGCGAGGTGCTCCTCTTCTCTCTCCGGAGTCACCTAGTGCAG”, the binding signal is 9060 fluorescence intensity (a.u.).

Regarding “GGTTGCTGTGGTTGGCGAGGTGGGGTGGGGCTTGGAGTAACGGAGTCACCTAGTGCAG”, the binding signal was 27400 fluorescence intensity (a.u.).

Regarding “TGATTGTGTTTGTAGACTTGGTTGGTATTGTTGAACGGATCGGAGTCACCTAGTGCAG”, the binding signal was 11800 fluorescence intensity (a.u.).

As for “TCGCCATCGATCGATCGTCTCAACCTCAACCACATTATTGCGGAGTCACCTAGTGCAG”, the binding signal was 8550 fluorescence intensity (a.u.).

For “AGGAGGTGTAGTAGGGTAGTGTAGGAGGTGTAGTGGAGTACGGAGTCACCTAGTGCAG”, the binding signal is 8450 fluorescence intensity (a.u.).

Take “TTCTTGTTTTCGTGGATCATCATCAACCTCAATAGAAACGCGGAGTCACCTAGTGCAG”: the binding signal was 8410 fluorescence intensity (a.u.).
